Unmarked numbers belong to inactive results. Results filed as inconclusive are left out. The source made the active and inactive calls. Calls follow the shape of the dose curve; as a rule, active = well fitted curve in the direction sought with a large enough effect; inconclusive = small, poorly fitted or top-dose-only effect, or another doubt; inactive = no such curve, though single readings can be large; an effect the other way counts as inactive or inconclusive.

For the first assay, the target named is Cytochrome P450 3A4 (Homo sapiens) (UniProt P08684). Description: qHTS Assay for Inhibitors and Substrates of Cytochrome P450 3A4 (AID 884). Also: % is scaled to controls: 0 for no effect and ±100 for the full control effect; nearly all actives have a fitted effect of over 50% in size. The conditions noted are these: recombinant CYP3A4, Luciferin-PPXE luminescence; series mostly up to 57.1 µM; activity change, negative = inhibition: at the top concentration. The method in brief: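 Luminescent readout of luciferin produced by CYP3A4 (20 nM) dealkylation of Luciferin-PPXE, 25 uM (its KM). NADPH-driven reaction ran 60 min at RT after 10 min compound preincubation; data scaled to 57 uM ketoconazole as 100% inhibition.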
Sequence of Cytochrome P450 3A4 (Homo sapiens) (P08684 whole entry, looked up): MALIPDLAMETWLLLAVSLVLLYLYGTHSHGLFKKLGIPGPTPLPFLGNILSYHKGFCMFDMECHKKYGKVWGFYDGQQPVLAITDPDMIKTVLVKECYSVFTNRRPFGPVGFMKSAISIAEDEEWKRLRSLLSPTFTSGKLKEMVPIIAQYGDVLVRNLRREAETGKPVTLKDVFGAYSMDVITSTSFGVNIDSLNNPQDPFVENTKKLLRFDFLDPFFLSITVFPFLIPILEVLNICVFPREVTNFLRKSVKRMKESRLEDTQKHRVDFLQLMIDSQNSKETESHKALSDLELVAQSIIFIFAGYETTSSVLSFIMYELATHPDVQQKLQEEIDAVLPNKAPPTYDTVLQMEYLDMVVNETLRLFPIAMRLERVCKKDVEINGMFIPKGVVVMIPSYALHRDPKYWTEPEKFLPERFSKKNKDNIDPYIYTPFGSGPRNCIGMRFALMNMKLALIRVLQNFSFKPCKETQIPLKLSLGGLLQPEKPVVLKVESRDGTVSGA
`COc1cc(O)c2c(=O)cc(-c3ccc(OC)c(-c4c(O)cc(O)c5c(=O)cc(-c6ccc(O)cc6)oc45)c3)oc2c1`: the “activity change, negative = inhibition” value was -47.2%.

As for `O=C(O)c1c(Sc2ccccc2)c2cc(Cl)ccc2n1Cc1ccc(Cl)cc1`, the “activity change, negative = inhibition” value was 68.6%.

Regarding `CC(C)=CCCC1(C)C=Cc2c(O)c3c(c(CC=C(C)C)c2O1)OC12C(=CCCC1C(C)(C)O[C@@]2(C/C=C(\C)C(=O)O)C(=O)O)C3=O` (stereo partly specified), the “activity change, negative = inhibition” value is -12.4%.

A further assay shares this target. Kind of assay: qHTS Assay for Activators of Cytochrome P450 3A4 (AID 885). Also: nearly all actives have a fitted effect of over 65% in size. Also: potency is read from the fitted curve at half-maximal effect. The conditions noted are these: recombinant CYP3A4, Luciferin-PPXE luminescence, 60 min; series mostly up to 57.1 µM; activity change, positive = activation: at the top concentration. In outline: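 Using 20nM recombinant human CYP3A4 in potassium phosphate (200mM), substrate Luciferin-PPXE at 25uM, luminescent luciferin detection followed a 60-min RT NADPH reaction; data scaled to 57 uM ketoconazole.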
In general terms: qHTS replaces the single test concentration by a dilution series.
Consider `Cc1c(-c2ccc(O)cc2)nn(-c2ccc(O)cc2)c1-c1ccc(OCCN2CCCCC2)cc1`, for which the “activity change, positive = activation” value is -34.2%.

On to `Cc1cc(C)cc(C(=O)N(C)[C@H](Cc2ccc(-c3ccccc3)cc2)C(=O)N[C@@H](Cc2c[nH]c3ccccc23)C(=O)O)c1`, for which the “activity change, positive = activation” value was -63.3%.

On to `O=C(O)c1c(Sc2ccccc2)c2cc(Cl)ccc2n1Cc1ccc(Cl)cc1`, for which the Potency was 7.94 µM (active).

Values taken from PubChem BioAssay (NCATS).
